Source: PubChem BioAssay
FBPA Giardia inh = qHTS Assay for Inhibitors of Fructose-1,6-bisphosphate Aldolase from Giardia Lamblia; purified Giardia FBPA; Potency, µM (series often up to 59.6 µM), without a hit: at the highest dose activity, negative = inhibition, most hits filed as inhibitors; actives 0.71% (n = 290,000); AID 2451, 2010; also: nearly all actives have a fitted effect of over 55% in size
Target sequence (A8B2U2 whole entry, looked up): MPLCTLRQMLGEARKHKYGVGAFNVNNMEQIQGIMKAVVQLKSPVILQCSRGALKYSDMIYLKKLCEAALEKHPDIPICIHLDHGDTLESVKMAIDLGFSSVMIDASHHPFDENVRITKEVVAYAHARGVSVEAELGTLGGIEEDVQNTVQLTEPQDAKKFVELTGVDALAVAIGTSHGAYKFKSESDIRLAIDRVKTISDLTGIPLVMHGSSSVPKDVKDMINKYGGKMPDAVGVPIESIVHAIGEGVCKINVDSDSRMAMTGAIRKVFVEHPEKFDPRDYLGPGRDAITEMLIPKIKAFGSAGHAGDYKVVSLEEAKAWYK
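Giardia FBPA (40 nM reagent) was preincubated 10 min at RT with compound (up to 57.5 uM final), then substrate plus GAPDH/TPI/NAD/arsenate coupling system with diaphorase/resazurin was added; resorufin fluorescence (525/598 nm) was read after 20 min.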
Cruzain inh noDet = qHTS Assay for Promiscuous and Specific Inhibitors of Cruzain (without detergent); Cruzipain (Trypanosoma cruzi), P25779; purified cruzain, Z-FR-AMC fluorescence, no detergent; Potency, µM, for inactives: max response, negative = inhibition, hits mostly inhibitors; actives 2.3% (n = 200,000);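 also: plate controls were enzyme without inhibitor for no effect and buffer without enzyme for full effect; nearly all actives have a fitted effect of over 40% in size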
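Detergent-free condition (0.00005% Triton X-100) in acetate buffer pH 5.5 with DTT. 1.5 nM enzyme and compound were pre-mixed 15 min, then 2 uM Z-FR-AMC substrate added; reaction progress from fluorescence change between first and third reads (60 s).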
Cruzain inh Det = qHTS Assay for Promiscuous and Specific Inhibitors of Cruzain (with detergent) | Cruzipain (Trypanosoma cruzi), P25779 | purified cruzain, Z-FR-AMC fluorescence, 0.01% Triton | Potency, µM, for inactives: max response, negative = inhibition, hits mostly inhibitors | actives 0.43% (n = 200,000) | AID 1478, 2009;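 also: plate controls were neutral wells for no effect and buffer without enzyme for full effect; nearly all actives have a fitted effect of over 40% in size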
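Z-FR-AMC hydrolysis (2 uM substrate) by cruzain (1.5 nM) monitored kinetically at ex 360/em 450 nm after 15 min room-temperature compound exposure; 0.01% Triton X-100, pH 5.5, 5 mM DTT.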
Active calls of the source: *; ? = inconclusive; . = no result given; [ ] = dose if it differs, or a comment. The entries come from a sample that favours hits as a whole. Calls follow the shape of the dose curve; as a rule, active = well fitted curve in the direction sought with a large enough effect; inconclusive = small, poorly fitted or top-dose-only effect, or another doubt; inactive = no such curve, though single readings can be large; an effect the other way counts as inactive or inconclusive. Unless noted, % is scaled to controls: 0 for no effect and ±100 for the full control effect; potency is read from the fitted curve at half-maximal effect.

SMILES | FBPA Giardia inh | Cruzain inh noDet | Cruzain inh Det
Cc1c(C(=O)N(Cc2ccccc2F)C2CCS(=O)(=O)C2)oc2ccc(F)cc12 (stereo not drawn) | . | 26.2% | -7.5%
Cc1csc(Nc2ccccc2)n1 | -0.1% | . | .
O=C(NS(=O)(=O)c1ccccc1)c1ccccc1 | 12.8% | -2.9% | 0.5%
COc1ccc(F)cc1S(=O)(=O)NCC(c1ccco1)S(=O)(=O)c1ccc(F)cc1 (stereo not drawn) | . | 10.2% | -5.1%
COc1cc(C(=O)N/N=C/c2ccc3c(c2)c2ccccc2n3C)ccc1O | 0.5% | . | .
O=C(N/N=C/c1c(O)n(CCC2=CCCCC2)c(=O)[nH]c1=O)c1ccccc1 | -3.6% | 25.1µM* | 3.5%
Cc1sc2nc(COC(=O)c3ccc(N4CCCC4)c([N+](=O)[O-])c3)[nH]c(=O)c2c1C | 0.8% | ? | -7.3%
Cc1ccc(-c2ccc(/C=C3\SC(N4CCOCC4)=NC3=O)o2)cc1 | -17.4% | . | .
COc1cc(OC)c2c(-c3cccc(-c4ccc(C(C)=O)cc4)c3)cc(=O)oc2c1 | -2.7% | ? | 3.5%
COc1cc(C(=O)O/N=C2/C=CC(=O)C(C)=C2C)cc(OC)c1OC | 3.97µM* | 12.9% | -2.8%
CCN1CC=C2C(C1)C(c1ccc(Cl)s1)C(C#N)=C(N)C2(C#N)C#N (stereo not drawn) | ? | 25.1µM* | 25.1µM*
COc1ccc2c(c1)c(=O)c(S(=O)(=O)c1ccc(C)cc1)cn2Cc1ccccc1C | . | -19.6% | -6.0%
OC[C@@H]1[C@@H](c2ccc(Cl)cc2)C(c2ccccc2)=NN1c1ccccc1 | -13.6%[89.2 µM] | -18.3% | 0.3%
CC(C)C(C(=O)OCC(=O)c1cccc([N+](=O)[O-])c1)N1C(=O)[C@@H]2[C@H]3CC[C@H](C3)[C@@H]2C1=O (stereo partly drawn) | -0.3% | ? | 15.8µM*
Cc1ccc(S(=O)(=O)N[C@H]2COC(=O)[C@H](C)COC(=O)C/C=C\[C@H]2C)cc1 | -1.5%[12.9 µM] | . | .
N=c1oc2ccc3ccccc3c2cc1-c1nc(-c2ccccc2)cs1 | 1.7% | 25.1µM* | -5.3%
CCOC(=O)c1ccc(NC(=O)Nc2cccc(C)n2)cc1 | 2.3% | . | .
O=C(NCCCN1CCN(Cc2ccccc2)CC1)C1CCN(c2nnc(-n3cccc3)s2)CC1 | 4.8% | -9.4% | -6.8%
CCc1ccc2nc3sc(C(=O)N4CCc5ccccc54)c(N)c3cc2c1 | 1.3% | 25.1µM* | -3.0%
CCNC(=O)[C@H]1O[C@@H](n2cnc3c(N)nc(NCCc4ccc(CCC(=O)O)cc4)nc32)[C@H](O)[C@H]1O | -3.9% | 6.2% | 2.1%
CC(C)(C)NC(=O)COC(=O)CNC(=O)c1cc(Cl)cc([N+](=O)[O-])c1 | 0.9% | 20µM* | 25.1µM*
COc1ccc(-c2cc(C)nc(SCc3cccc(C(=O)O)c3)n2)cc1 | 16.6% | 26.5% | -11.5%
COc1ccccc1/C=C\C=N\n1c(-c2ccc(Cl)cc2Cl)n[nH]c1=S | 17.4% | 31.6µM* | -0.8%
Cc1ccc(C2C3=C(CCCC3=O)Nc3[nH]c(=S)[nH]c(=O)c32)cc1 (stereo not drawn) | ? | -25.8% | -20.1%
Cc1noc(C)c1-c1ccc2ncnc(N(C)Cc3ccco3)c2c1 | -0.1% | 6.2% | -0.2%
CCOc1ccc(/C=C/c2nc(C#N)c(N3CCC(C)CC3)o2)cc1 | . | 6.9% | 3.2%
O=C(/C=C\Nc1cccc(F)c1)c1ccc2c(c1)OCO2 | 1.1% | 25.1µM* | 1.7%
COc1ccc(NC(=O)C2(c3ccc(NC(=O)c4ccc(OC)cc4)cc3)CCCC2)cc1 | 5.4% | 7.94µM* | -0.2%
N#Cc1ccc(-c2cccs2)nc1SCc1ccc(Cl)cc1Cl | . | -9.2% | -1.0%
COc1ccc(CN(C)c2ccc(-c3nc(C)no3)cc2[N+](=O)[O-])cc1 | . | -5.6% | -9.6%
